Screens as filed in PubChem.
RGS4 inhibitor – blocks human RGS4-accelerated GTP hydrolysis; Transcreener GDP fluorescence polarization, RGS4-accelerated GTP hydrolysis; Potency, µM (series often up to 114 µM), actives largely listed as inhibitors; 0.039% of 390,000 active; AID 504845; further: nearly all actives have a fitted effect of over 75% in size
Target sequence (P49798 whole entry, looked up): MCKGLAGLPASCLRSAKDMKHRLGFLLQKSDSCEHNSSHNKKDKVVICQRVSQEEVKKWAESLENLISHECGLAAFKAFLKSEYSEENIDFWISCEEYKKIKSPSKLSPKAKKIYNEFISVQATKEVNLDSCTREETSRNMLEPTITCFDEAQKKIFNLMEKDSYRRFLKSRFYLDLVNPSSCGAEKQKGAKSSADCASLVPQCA
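MLSMR compounds (23 nl, pin-transferred) preincubated 10 min at room temperature with a 500nM (2x) first reagent, then RGS4 at 900nM (2x) plus Transcreener GDP mix added; fluorescence polarization (620/688 nm) read before and after 90 min at 30 °C.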
LDHA block – LDHA (human) enzyme inhibition; 0.15% of 480,000 active; purified LDHA, NADH/diaphorase-resazurin fluorescence; hits give low values; activity change, % (values are at about 110 or 230 µM); P00338; in the data active means activity change below about -30%; inconclusive means mostly about -25% to -30%
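Human LDH5 (2 nM) was incubated with 0.06 mM NADH and 0.2 mM pyruvate for 5 min at room temperature in Tris pH 7.4. Remaining NADH was coupled through diaphorase/resazurin, and resorufin fluorescence was read at 0 and 20 min.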
IDH1 R132H inh – human IDH1 R132H inhibition | O75874 | IDH1-R132H enzyme, NADPH consumption, diaphorase/resazurin fluorescence | Potency, µM (doses to about 76.6 µM), usual class: inhibitors | 0.093% of 390,000 active | AID 602179; further: nearly all actives have a fitted effect of over 65% in size
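IDH1-R132H (0.5 ug/mL dispensed) in pH 7.5 Tris buffer was preincubated 30 min with compound, then given a substrate mix of 0.016 mM NADPH and 2 mM alpha-KG for 80 min at room temperature; remaining NADPH was read by diaphorase/resazurin fluorescence.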
ClpP mod – qHTS Assay for Activators of ClpP; ATP-dependent Clp protease proteolytic subunit (Bacillus subtilis (strain 168)), P80244; purified B. subtilis ClpP, FRET peptide cleavage, 20 min; Potency, µM (doses to about 57.5 µM); 1.9% of 340,000 active; active means well fitted falling curve with a large enough effect; inconclusive means small, poorly fitted or top-dose-only effect; inactive means no such curve, though single readings can be large or run the other way; further: the source files actives as falling curves though it sought activators and does not explain the sign; nearly all actives have a fitted effect of over 65% in size
Target sequence (P80244 whole entry, looked up): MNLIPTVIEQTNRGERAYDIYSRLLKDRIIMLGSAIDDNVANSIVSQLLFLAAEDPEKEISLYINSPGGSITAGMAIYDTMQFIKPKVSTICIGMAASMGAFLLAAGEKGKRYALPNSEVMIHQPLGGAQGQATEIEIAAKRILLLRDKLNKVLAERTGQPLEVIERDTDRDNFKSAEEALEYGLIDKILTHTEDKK
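Buffer: 100 mM Tris/HCl pH8, 100 mM KCl, 0.05% low protease BSA, 2.5% glycerol, 0.01% Tween-20. ClpP 10 microg/mL final; 20 min RT; delta FRET normalized to ADEP and DMSO controls.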
S-ASM inh – blocks human secretory acid sphingomyelinase; Potency, µM (series often up to 57.5 µM), most hits filed as inhibitors; placental ASM, HMU-PC fluorogenic substrate, 60 min; 0.006% of 340,000 active
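Steps: dispense placental human ASM, pin compound, wait 10 min at room temperature, add HMU-PC0 substrate at 9 uM final, incubate 60 min at 37 °C, add stop solution raising pH to 10, read fluorescence.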
Mito fusion act – mitochondrial division inhibition or fusion activation | S. cerevisiae fusion-defective mutant growth rescue, CellTiterGlo 48 h | Potency, µM (series often up to 46.1 µM), hits mostly activators | 0.23% of 320,000 active | AID 485298; further: nearly all actives have a fitted effect of over 45% in size
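Growth-rescue viability read-out: after 48 h at the non-permissive 37C in glycerol/ethanol YPEG, yeast mitochondrial fusion mutants are measured by CellTiterGlo luminescence; compounds (23 nl pinned per well) restoring growth score as division inhibitors or fusion activators.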
Of the large screens only hits and unclear results are named; the others gave an inactive call. This is one part of a sample in which hits are shown more often than they occur. Unless noted, the call rests on the fitted dose curve; in most records, active means well fitted curve in the direction sought with a large enough effect; inconclusive means small, poorly fitted or top-dose-only effect, or another doubt; inactive means no such curve, though single readings can be large; an effect the other way counts as inactive or inconclusive.

CCOc1cc(C2C3=C(CCCC3=O)N(CCC(=O)O)C3=C2C(=O)CCC3)ccc1OS(=O)(=O)c1ccc(C)cc1	ClpP mod inconclusive
c1ccc2sc(Nc3nc4cc5c(cc4s3)OCO5)nc2c1	ClpP mod inconclusive, Mito fusion act 14.1µM
CCOC(=O)NN1C(=O)c2ccccc2NC1c1ccc(OC)cc1 (stereo not drawn)	ClpP mod 31.6µM
Nc1c(S(=O)(=O)c2cccs2)c2nc3ccccc3nc2n1Cc1ccccc1	ClpP mod 35µM
CC(=O)Nc1cccc(-n2nnnc2SCc2nc3ccccc3[nH]2)c1	none (no result: RGS4 inhibitor, IDH1 R132H inh, ClpP mod, S-ASM inh, Mito fusion act)
CC(C)(C)C1CCC(C(=O)N/N=C/c2ccc(Cl)s2)CC1 (stereo not drawn)	none (no result: RGS4 inhibitor, IDH1 R132H inh, ClpP mod, S-ASM inh, Mito fusion act)
Cc1ccc(-c2cc3nn(-c4ccccc4)c(N)c3c(=O)o2)cc1	ClpP mod 32µM
CCCSC1=C(C#N)C(c2ccc(OC)cc2)C2=C(CC(C)(C)CC2=O)N1 (stereo not drawn)	none
Cc1ccc(C(=O)OCCCN(C)C)cc1	none (no result: RGS4 inhibitor, IDH1 R132H inh, ClpP mod, S-ASM inh, Mito fusion act)
COc1ccc(S(=O)(=O)N2CCOCC2)cc1NC(=O)COc1ccc2c(C)cc(=O)oc2c1	none (no result: Mito fusion act)
COCCn1c(N)c(S(=O)(=O)c2cccs2)c2nc3ccccc3nc21	none
O=C(OCc1ccccc1[N+](=O)[O-])c1nn(-c2ccc(F)cc2)c2c1CCC2	none (no result: RGS4 inhibitor, IDH1 R132H inh, ClpP mod, S-ASM inh, Mito fusion act)
COc1ccccc1Oc1c(C)oc2cc(OC(=O)C3CC3)ccc2c1=O	none (no result: RGS4 inhibitor, IDH1 R132H inh, ClpP mod, S-ASM inh, Mito fusion act)
Cc1nc2c(c(=O)c3ccccc3n2C)c(=O)n1-c1ccc(F)cc1	none
O=C(Nc1ccccc1N1CCCCC1)c1ncoc1-c1cccc(F)c1	none
Cc1ccc(S(=O)(=O)Oc2ccc(C3C4=C(CCCC4=O)N(CCC(=O)O)C4=C3C(=O)CCC4)cc2Cl)cc1	ClpP mod 25µM
COc1cccc(OC)c1-c1nnc(-c2cn(C)c3ccccc23)o1	ClpP mod 11µM
CSc1nc2c(c(=O)[nH]1)C(c1ccccc1)C1=C(CC(C)(C)CC1=O)N2 (stereo not drawn)	none (no result: ClpP mod)
CC(=O)N1CCCc2cc(S(=O)(=O)NC(C(=O)NC3CCCCC3)C(C)C)ccc21 (stereo not drawn)	ClpP mod 16µM (no result: S-ASM inh, Mito fusion act)
O=c1nc2ccccc2c2n1CC(CN1CCN(Cc3ccccc3)CC1)N2 (stereo not drawn)	ClpP mod 15.8µM
Cc1ccc2c(c1)c1c(n2C)C(C(N)=O)CCC1 (stereo not drawn)	ClpP mod inconclusive
O=C(O)CN1C(=O)/C(=C/c2ccc(-c3cccc(Cl)c3)o2)SC1=S	LDHA block -62.6 (no result: RGS4 inhibitor, IDH1 R132H inh, ClpP mod, S-ASM inh, Mito fusion act)
CS(=O)(=O)Nc1ccccc1C(=O)NC1CC2CCC1C2 (stereo not drawn)	ClpP mod 35.5µM
COc1ccc(-c2oc(=O)c3cc(OC)c(OC)cc3c2-c2cc(F)cc(OC)c2)cc1	ClpP mod 20µM
Cc1ccc(CSc2nc3c(c(=O)[nH]2)C(c2ccncc2)C2=C(CCCC2=O)N3)cc1 (stereo not drawn)	ClpP mod 14.1µM
c1ccc(-n2ncc3c(NCc4ccccn4)ncnc32)cc1	ClpP mod 12.6µM
c1ccc(-c2sc3ccccc3c2-c2ccc(OCCN3CCOCC3)cc2)cc1	ClpP mod 32µM (no result: Mito fusion act)
O=C(O)CN1C(=O)/C(=C\c2cc(Br)ccc2OCc2ccc(F)cc2)SC1=S	RGS4 inhibitor inconclusive, LDHA block -34.0
CC1(C)CC(=O)C2=C(C1)Nc1nc(SCCN3CCOCC3)[nH]c(=O)c1C2c1cccs1 (stereo not drawn)	ClpP mod 31.6µM
Cc1c(Br)c([N+](=O)[O-])nn1CCCC(=O)N1CCN(c2ccccc2)CC1	ClpP mod 14µM
O=C(COc1ccc2ccc(=O)oc2c1)Nc1cccc(S(=O)(=O)N2CCCCC2)c1	ClpP mod 35µM
COc1cc(C)cc2oc(=O)c(CC(=O)Nc3ccc(NC(C)=O)cc3)c(C)c12	none (no result: RGS4 inhibitor, IDH1 R132H inh, ClpP mod, S-ASM inh, Mito fusion act)
CCCN(CC(=O)Nc1ccccc1C)C(=O)c1cn2ccccc2n1	ClpP mod 31.6µM
Cc1cccc(N(C(=O)CCC(=O)Nc2cc(C)on2)C(C(=O)NC2CCCC2)c2cccnc2)c1 (stereo not drawn)	none (no result: ClpP mod)
